# HepG2 viability: qHTS for Inhibitors of TGF-b: Cytotox Counterscreen; HepG2 CAGA-GFP viability, ATP luminescence, 18 h; Potency, µM (series often up to 46.1 µM), for inactives: top-dose activity change, negative = cytotoxicity, usual class: cytotoxic; actives 0.76% (n = 410,000); AID 588856, 2011; also: potency is read from the fitted curve at half-maximal effect
#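 CellTiter-Glo luminescence gave cytotoxicity after 18 hours at 37 degrees C. The cells were HepG2 CAGA-GFP in 1% FBS DMEM, stimulated with 500 pg/mL TGF-beta after compound addition. %Activity was normalised to no-cell wells (complete cell-killing) and DMSO (no toxicity), and curves were fitted and classified.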
# TGFb inhibitor: qHTS for Inhibitors of TGF-b; Potency, µM (titrated, usually from 46.1 µM), inactives show at the highest dose activity, negative = inhibition, usual class: inhibitors; HepG2 CAGA-GFP TGF-b/SMAD3 reporter, GFP fluorescence, 18 h; TGF-beta stimulated, 500 pg/mL final; actives 1.2% (n = 410,000); also: potency is read from the fitted curve at half-maximal effect; % is scaled to controls: 0 for no effect and ±100 for the full control effect; nearly all actives have a fitted effect of over 65% in size
#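 Read-out: total well GFP (ex488/em500-530) summed from mean per-cell fluorescence. Cells: HEPG2 CAGA-GFP, 1% FBS DMEM, 18 h at 37 degrees C with 500 pg/mL final TGF-beta. Unstimulated wells served as the full-inhibition control; stimulated DMSO wells = 0%.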
# TDP1 block: qHTS Assay for Inhibitors of Tyrosyl-DNA Phosphodiesterase (TDP1); Potency, µM (highest dose often 130 µM), inactives show top-dose activity change, negative = inhibition, hits mostly inhibitors; AID 485290, 2010; actives 0.28% (n = 350,000); Tyrosyl-DNA phosphodiesterase 1 (Homo sapiens), Q9NUW8; recombinant TDP1, AlphaScreen DNA substrate cleavage; also: potency is read from the fitted curve at half-maximal effect; % is scaled to controls: 0 for no effect and ±100 for the full control effect; nearly all actives have a fitted effect of over 40% in size
# Target sequence (Q9NUW8 whole entry, looked up): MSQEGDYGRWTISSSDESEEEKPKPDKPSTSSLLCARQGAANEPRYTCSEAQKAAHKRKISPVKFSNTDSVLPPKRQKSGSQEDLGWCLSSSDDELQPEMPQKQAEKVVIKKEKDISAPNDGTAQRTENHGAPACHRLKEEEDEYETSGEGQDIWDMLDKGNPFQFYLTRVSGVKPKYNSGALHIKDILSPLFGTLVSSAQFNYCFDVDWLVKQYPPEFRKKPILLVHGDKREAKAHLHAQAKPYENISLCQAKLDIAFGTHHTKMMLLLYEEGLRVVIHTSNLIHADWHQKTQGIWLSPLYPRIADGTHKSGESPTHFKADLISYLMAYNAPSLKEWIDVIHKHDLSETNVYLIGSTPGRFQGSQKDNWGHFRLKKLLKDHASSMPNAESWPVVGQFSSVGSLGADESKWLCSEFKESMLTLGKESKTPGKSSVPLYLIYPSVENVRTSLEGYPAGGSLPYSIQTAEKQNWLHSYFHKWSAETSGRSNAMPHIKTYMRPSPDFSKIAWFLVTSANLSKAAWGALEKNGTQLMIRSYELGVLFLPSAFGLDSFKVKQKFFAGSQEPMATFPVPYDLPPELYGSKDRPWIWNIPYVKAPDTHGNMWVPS
#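 AlphaScreen read-out: signal falls as enzyme removes the 3' tyrosine-FITC from a 5'-biotinylated DNA oligo (15 nM, 5 min, RT). Enzyme was E. coli-made recombinant Tdp1 at 1 nM, exposed to compound for 15 min beforehand; beads 10 ug/ml, 10 min.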
# DT40 TDP1 CPT: qHTS for Inhibitors of human tyrosyl-DNA phosphodiesterase 1 (TDP1): qHTS in cells in presence of CPT | chicken DT40 Tdp1-/-;hTDP1 cells + 20 nM CPT, ATP luminescence, 48 h | Potency, µM (highest dose often 46.2 µM), without a hit: at the top dose activity change, negative = growth inhibition, most hits filed as inhibitors | actives 12% (n = 420,000); also: potency is read from the fitted curve at half-maximal effect; % is scaled to controls: 0 for no effect and ±100 for the full control effect; nearly all actives have a fitted effect of over 55% in size
#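 Chicken DT40 Tdp1-/- cells complemented with human TDP1, 400 cells/well, exposed to compounds plus 20 nM camptothecin for at least 48 h at 37 C; viability read as ATP content by CellTiter-Glo luminescence.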
# DT40 TDP1 no CPT: qHTS for Inhibitors of human tyrosyl-DNA phosphodiesterase 1 (TDP1): qHTS in cells in absence of CPT. DT40 Tdp1-/- hTDP1 cells, no CPT, ATP luminescence, 48 h. Potency, µM (titrated, usually from 46.2 µM), inactives show at the highest dose activity change, negative = growth inhibition, usual class: inhibitors. actives 15% (n = 420,000); also: potency is read from the fitted curve at half-maximal effect; % is scaled to controls: 0 for no effect and ±100 for the full control effect; nearly all actives have a fitted effect of over 55% in size
#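 Seeded 400 DT40-hTDP1 cells/well (vehicle DMSO, no 20 nM CPT); pinned compounds; ≥48 hr at 37 °C; CellTiter-Glo luminescence as viability measure.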
# IL1B secr inh: qHTS for Inhibitors of Inflammasome Signaling: IL-1-beta AlphaLISA Primary Screen; AID 743279, 2014; THP-1 LPS/ATP IL-1B secretion, AlphaLISA, 16 h; active compounds read low; activity change, % at 57.5 µM; actives 4.7% (n = 360,000); in the data active = activity change below about -50%; inconclusive = mostly about -30% to -49%; also: % is scaled to controls: 0 for no effect and ±100 for the full control effect
#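 THP-1 cells pretreated 1 hr with compounds (up to 57.5 uM final), then stimulated with LPS (250 ng/mL final) plus ATP (1.25 mM final); secreted IL-1B measured by AlphaLISA after 16 hr, decreased signal indicating inhibition.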
# Numbers without * were called inactive; ? = inconclusive; . = no result given; [ ] = dose if it differs, or a comment. Hits are enriched below; roughly 19% of the tested compounds scored in any of these assays. Unless noted, calls follow the shape of the dose curve; as a rule, active = well fitted curve in the direction sought with a large enough effect; inconclusive = small, poorly fitted or top-dose-only effect, or another doubt; inactive = no such curve, though single readings can be large; an effect the other way counts as inactive or inconclusive.
SMILES,HepG2 viability,TGFb inhibitor,TDP1 block,DT40 TDP1 CPT,DT40 TDP1 no CPT,IL1B secr inh
Cc1ccc(NC(=O)c2ccccc2NS(=O)(=O)c2ccc(F)cc2)cc1S(=O)(=O)N1CCCCC1,-39%,?,3%,16µM*,12µM*,-23
COC(=O)CSc1nc2ccc(NC(C)=O)cc2s1,1%,-2%,2%,-7%,1%,-53*
COc1cccc(S(=O)(=O)Nc2ccc3sc(C)nc3c2)c1,-12%,0%,-8%,?,23µM*,26
Cc1nn(-c2ccccc2)c(C)c1C(=O)OCC(=O)c1c(N)n(CC(C)C)c(=O)n(C)c1=O,-4%,?,-1%,21µM*,18µM*,?
COCCC1CCCCN1C(=O)c1cc(COc2cccc(C(C)=O)c2)on1 (stereo not drawn),-2%,?,1%,23µM*,26µM*,-12
CCN(C[C@H]1N[C@@](C)(C(=O)OC)[C@H]2C(=O)N(C)C(=O)[C@@H]12)C(=O)COC,-8%,0%,1%,-1%,2%,0
COCCn1c(=O)c(-c2ccc(Cl)cc2)nc2cnc(N3CCNCC3)nc21,.,.,.,6.5µM*,12µM*,.
O=C(Nc1nccs1)C1Cc2ccccc2CN1S(=O)(=O)c1ccc(F)cc1 (stereo not drawn),-26%,1%,4%,?,15µM*,6
COc1ccc(C(=O)OCC(=O)NCc2ccco2)cc1OC,-9%,8%,40µM*,11%,-6%,-3
Cc1cc(C)nc(OC(C(=O)O)C(OCc2ccccc2)(c2ccccc2)c2ccccc2)n1 (stereo not drawn),-49%,-28%,.,0%,3%,23
CCCn1c(N)c(C(=O)COC(=O)c2cccc(S(=O)(=O)N3CCOCC3)c2)c(=O)[nH]c1=O,1%,3%,0%,1%,3%,7
COc1ccccc1C(=O)Nc1nc2cc3c(cc2s1)OCCO3,-52%,-3%,.,5.8µM*,5.8µM*,9
CSc1ncc(Cl)c(C(=O)Nc2c(C(=O)c3ccc(C)cc3)oc3ccccc23)n1,-13%,-9%,2%,6%,29%,.
COc1cc(C#Cc2c(-c3cncn3C)n(C)c3ccc(-c4cnc(OC)nc4)cc23)cc(OC)c1,-36%,?,3%,16µM*,?,-58*
Cc1ccc2[nH]c(C(F)(F)F)cc(=O)c2c1,-10%,-20%,1%,?,12µM*,.
O=c1cc(C(F)(F)F)[nH]c2ccccc12,-25%,-15%,3%,?,21µM*,0
Cc1ccc(NC(=O)CSc2nnc(C)n3c2cc2sccc23)c(C)c1,-18%,-29%,5%,-21%,-17%,.
COC(=O)C(NC(=O)c1ccco1)(Nc1nc(C2CC2)cs1)C(F)(F)F (stereo not drawn),-14%,-4%,4%,-28%,?,-2
CCCCC(=O)NCCNC(=O)c1cc(OCC(F)(F)F)ccc1OCC(F)(F)F,6%,3%,0%,-9%,3%,8
CCOc1ccc(NC(=O)c2cccc(NC(C)=O)c2)cc1S(=O)(=O)N1CCCC1,-5%,6%,0%,?,?,8
Cc1ccc2c(c1)/C(=N/N1C(=O)c3ccccc3C1=O)C(=O)N2,0%,2%,5%,?,-1%,6
Cc1oc(-c2cccc(NC(=O)C3CCCN(C)C3)c2)nc1CNC(=O)c1coc2c1C(=O)CCC2 (stereo not drawn),.,.,.,4%[9.04 µM],16µM*,.
COc1ccc(NC(=S)N2CCC(c3nc4ccccc4o3)CC2)c(OC)c1,1%,14%,6%,?,0%,-1
COC(=O)c1ccccc1NC(=O)CN1CCC(C)CC1,7%,11%,5%,13%,-21%,-14
O=C1NC(=S)N/C1=C/c1cccn1-c1ccc([N+](=O)[O-])cc1,-43%,7.1µM*,1%,-23%,-27%,15
SMILES,HepG2 viability,TGFb inhibitor,TDP1 block,DT40 TDP1 CPT,DT40 TDP1 no CPT,IL1B secr inh
CCc1nc(SCC(=O)N2CCOCC2)c2c(=O)n(C)c(=O)n(C)c2n1,-4%,-1%,8%,0%,1%,4
CCOC(=O)C1CCCCN1S(=O)(=O)c1cc2c(cc1C)NC(=O)CO2 (stereo not drawn),10%,-1%,.,?,?,47
CCN(CC)S(=O)(=O)c1ccc2c(c1)nc(CCC(=O)Nc1cccc(C(F)(F)F)c1)n2CC,8%,-11%,2%,29µM*,?,?
COc1ccc(OCc2cc(C(=O)NCC3CCCCO3)no2)c(Cl)c1 (stereo not drawn),-38%,-1%,-2%,?,-4%,-7
CC(=O)N1CCc2cc(Br)cc(S(=O)(=O)CCC(=O)N3CCN(c4ccccn4)CC3)c21,-16%,-4%,-11%,-30%,-19%,-22
CCOC(=O)c1c(NC(=O)/C=C\C(=O)O)sc(C)c1-c1ccccc1,5%,25%,6%,?,?,-99*
Cc1cnc(C(=O)Nc2ccc(C)c(S(=O)(=O)N3CCCCC3)c2)cn1,1%,8%,-11%,-2%,-21%,40
CCc1ccc(NC(=O)Cn2c(=O)n(-c3cccc(OC)c3)c(=O)c3c(C)c(C(=O)N(C)C)sc32)cc1,-24%,0%,-3%,1%,-7%,.
COc1ccc(NC(=O)c2cnc3cc(C)ccn3c2=O)c(OC)c1,6%,4%,-1%,1%,-2%,.
CC12C=C(/C=C/C=C/c3ccccc3)C(C)(C1)C(/C=C/c1ccccc1)CC2=O (stereo not drawn),.,.,7%[21 µM],.,.,.
COc1cc2c(cc1OC)-c1cc(Nc3ccc(N(C)C)cc3)nc(=O)n1CC2,1%,26%,8%,-17%,?,-58*
